PubChem BioAssay AID588727 (Southern Research Specialized Biocontainment Screening …, 2011)
The whole screen tested about 350,000 compounds, of which about 450 (0.13%) were called active. How the calls were made is not given here. Only a sample is shown. Results with a measured potency or affinity are listed apart.

Test: inhibitors of VEEV TC-83 cytopathic effect, confirmation, Vero cells (AID 588727)
Details: VEEV TC-83 cytopathic effect inhibition, at 20 µM
[1] = stronger effect = higher value unless noted

COc1ccc(C(=O)CCC(=O)Nc2cccnc2)cc1
inhibition [1]: 1.27% (inactive)

COc1ccc(Nc2c(-c3ccc(C)cc3)nc3cnccn23)cc1
inhibition [1]: 2.6% (inactive)

CCOC(=O)C1CCCN(c2nnnn2-c2ccccc2)C1 (stereo not given)
inhibition [1]: 0.53% (inactive)

O=C(CSc1nnc(-c2ccco2)o1)Nc1cccc([N+](=O)[O-])c1
inhibition [1]: 1.81% (inactive)

O=C(Oc1ccc2ccccc2c1Cl)N1CCCCCC1
inhibition [1]: 2.11% (inactive)

O=C(Oc1ccc2ccccc2c1Cl)N1CCCC1
inhibition [1]: 35.1% (inactive)

CN1CCN(C(=O)CCc2nc3ccccc3c(=O)[nH]2)CC1
inhibition [1]: 5.24% (inactive)

CN(C)C(CNC(=O)CN1C(=O)NC2(CCCC2)C1=O)c1ccccc1 (stereo not given)
inhibition [1]: 1.45% (inactive)

CCOc1ccc(/C=N/NC(=O)c2ccc(O)cc2)cc1CN1CC2CC(C1)c1cccc(=O)n1C2 (stereo not given)
inhibition [1]: 1.76% (inactive)

CCc1c(C)sc(NC(=O)C2CCCCC2C(=O)O)c1C(N)=O (stereo not given)
inhibition [1]: inactive

CCc1c(C)sc(NC(=O)c2cccs2)c1C(N)=O
inhibition [1]: 0.91% (inactive)

O=C(O)CSc1nnc(Cc2ccccc2)n1-c1ccccc1
inhibition (stronger effect = higher value): 4.71% (inactive)
inhibition (measured here: 10K pilot screen inhibition, stronger effect = higher value): 0.6%

COc1ccc(Cl)cc1NC(=O)C(C)N(C)Cc1cccc(Cl)c1Cl (stereo not given)
inhibition [1]: 0.94% (inactive)

COc1ccc(C2/C(=C(\O)c3cc(C)ccc3C)C(=O)C(=O)N2CCN(C)C)cc1OC (stereo not given)
inhibition [1]: 0.58% (inactive)

O=C(O)CCC(=O)N1CCCC1
inhibition [1]: 0.36% (inactive)

Nc1ccn([C@H]2CS[C@@H](CO)O2)c(=O)n1
inhibition [1]: 1.18% (inactive)

CC(Sc1ncnc2sc(-c3ccccc3)cc12)C(=O)NCC1CCCO1 (stereo not given)
inhibition [1]: 12.6% (inactive)

CCc1cccc2c(SC(C)C(=O)NCC3CCCO3)nc(-c3ccccc3)nc12 (stereo not given)
inhibition [1]: 0.17% (inactive)

Cc1cccc(NC(=O)NNC(=O)c2sccc2-n2cccc2)c1
inhibition [1]: 2.59% (inactive)

O=C(/C=C/c1c(F)cccc1Cl)Nc1ncccn1
inhibition [1]: 7.45% (inactive)

O=C(/C=C/c1ccccc1Cl)c1ccc(O)cc1
inhibition [1]: 12.4% (inactive)

CCCCn1c(N)c(N(Cc2ccccc2OC)C(=O)CCSC)c(=O)[nH]c1=O
inhibition [1]: 2% (inactive)

Cc1nn(C)cc1/C=N/NC(=S)Nc1ccc(Cl)cc1Cl
inhibition [1]: 1.88% (inactive)

Clc1cccc(-c2noc3ncnc(Nc4ccc5c(c4)OCO5)c23)c1
inhibition [1]: 1.3% (inactive)

O=C(Nc1ccc(N2CCCC2)c(Cl)c1)c1cccnc1
inhibition [1]: 9.45% (inactive)

O=C(Nc1ccc(N2CCOCC2)c(Cl)c1)c1cccnc1
inhibition [1]: 1.94% (inactive)

O=C(Nc1ccc(Cl)cc1)c1nc[nH]c1C(=O)NCCN(CCNC(=O)c1[nH]cnc1C(=O)Nc1ccc(Cl)cc1)CCNC(=O)c1[nH]cnc1C(=O)Nc1ccc(Cl)cc1
inhibition [1]: 0.19% (inactive)

CCCN1C(=O)c2ccccc2NC1c1cc(OC)c(OC)c(OC)c1 (stereo not given)
inhibition [1]: inactive

CCCN1C(=O)c2ccccc2NC1c1ccc(OC)cc1OC (stereo not given)
inhibition [1]: inactive

CCOC(=O)c1c(-c2ccccc2)oc2cc(CN(C)C)c(O)c(CN(C)C)c12
inhibition [1]: 2.26% (inactive)

CC1(C)Cc2[nH]c3ccccc3c2C(C)(C)N1
inhibition [1]: 0.1% (inactive)

Cc1cccn2cc(-c3ccccc3)nc12
inhibition [1]: 5.4% (inactive)

Cc1cccn2cc(COc3cccc([N+](=O)[O-])c3)nc12
inhibition [1]: 2.58% (inactive)

Cc1ccc(S(=O)(=O)Oc2ccc(N3C(=O)C4C5CCC(C5)C4C3=O)cc2)cc1 (stereo not given)
inhibition [1]: 2.05% (inactive)

Cc1ccc2[nH]c3c(=O)n(CC(=O)Nc4ccccc4N4CCN(C)CC4)ncc3c2c1
inhibition [1]: 0.06% (inactive)

Cc1ccc2oc(=O)c3cnn(CC(=O)N4CCN(c5ccccc5)CC4)c3c2c1
inhibition [1]: 10.3% (inactive)

COc1ccc(C)cc1NC(=O)CCN1CCN(C/C=C/c2ccccc2)CC1
inhibition [1]: inactive

OC1(c2cccs2)CN(c2ccc(Cl)cc2)C2=[N+]1CCCS2 (stereo not given)
inhibition [1]: 0.66% (inactive)

Cc1ccccc1N1CC(O)(c2cccs2)[N+]2=C1CCCC2 (stereo not given)
inhibition [1]: 1.35% (inactive)

C[N+]1=C2CCCCCN2C(O)(c2ccccc2)C1 (stereo not given)
inhibition [1]: inactive

CCc1ccc(N2CC(O)(c3cccs3)[N+]3=C2SCCC3)cc1 (stereo not given)
inhibition [1]: 3.66% (inactive)

COc1ccc2oc(C(=O)NCC3CCCO3)c(C)c2c1 (stereo not given)
inhibition [1]: 5.81% (inactive)

COc1ccc(CCNC(=O)CSc2nccc(=O)[nH]2)cc1OC
inhibition [1]: inactive

COc1ccccc1N/N=C(\C#N)C(=N)N1CCOCC1
inhibition [1]: 1.39% (inactive)

COc1ccc(Nc2cc(C(=O)NCCCN3CCN(C)CC3)c3ccccc3n2)cc1OC
inhibition [1]: 0.68% (inactive)

COc1ccc(Nc2cc(C(=O)NCCCN3CCN(C)CC3)c3ccccc3n2)cc1
inhibition [1]: 0.57% (inactive)

O=C(NCc1ccccc1Cl)C(=O)NCC(c1ccco1)N1CCOCC1 (stereo not given)
inhibition [1]: inactive

Cc1c(NC(=O)CSCc2ccccc2)cccc1C(=O)O
inhibition [1]: 0.57% (inactive)

Cc1ccc(CSCC(=O)Nc2ccccc2F)cc1
inhibition [1]: 1.09% (inactive)

COCCCNC(=S)NCCc1ccc(F)cc1
inhibition [1]: 0.69% (inactive)

COc1ccc(NCC(=O)N/N=C2\CCCC(C)C2)cc1 (stereo not given)
inhibition [1]: 0.09% (inactive)

C=CCN=c1scc(-c2ccc(F)cc2)n1/N=C/c1ccccn1
inhibition [1]: 7.98% (inactive)

C=CCN=c1scc(-c2ccccc2)n1/N=C/c1ccccn1
inhibition [1]: 12% (inactive)

CC(=O)OCC1OC(n2cc(F)c(=O)[nH]c2=O)C(OC(C)=O)C1OC(C)=O (stereo not given)
inhibition [1]: 5.22% (inactive)

C[C@H]1O[C@@H](n2cc(F)c(=O)[nH]c2=O)[C@H](O)[C@@H]1O
inhibition [1]: 6.89% (inactive)

Cc1ccnc(NC(=O)CCC(=O)N(CC(=O)NCc2ccc(F)cc2)CC2CCCO2)c1 (stereo not given)
inhibition [1]: 0.42% (inactive)

COc1ccccc1-c1cn[nH]c1-c1ccc(OCc2ccc(F)cc2)cc1O
inhibition [1]: 3.76% (inactive)

OCCOCCNc1ncnc2c1c(-c1ccccc1)cn2-c1ccccc1
inhibition [1]: 10.9% (inactive)

c1ccc(-c2cn(-c3ccccc3)c3ncnc(NCCCN4CCOCC4)c23)cc1
inhibition [1]: 9.07% (inactive)

COc1ccc(NC(=O)CN2CCCCC2)cc1S(=O)(=O)N1CCCCC1
inhibition [1]: 0.88% (inactive)

NC(=O)CC(NC(=O)Cc1cccc2ccccc12)c1ccc(NCc2ccc(F)c(F)c2)c([N+](=O)[O-])c1 (stereo not given)
inhibition [1]: 0.49% (inactive)

CNC(=O)/C(C#N)=C/c1cn(CC(=O)OC)c2ccccc12
inhibition [1]: 0.69% (inactive)

COc1ccc(OC)c2[nH]c(C(=O)N3CCC(C(=O)O)CC3)cc12
inhibition [1]: 0.69% (inactive)

COc1cc2cc(C(=O)O)[nH]c2c(OC)c1OC
inhibition [1]: 0.1% (inactive)

COC(=O)c1cc(S(=O)(=O)N2CCN(c3ccc([N+](=O)[O-])cc3)CC2)c[nH]1
inhibition [1]: 3.14% (inactive)

O=S(=O)(/C=C/c1ccccc1)Oc1ccccc1
inhibition [1]: inactive

Cc1c(C)n(CCCN(C)C)c2ncnc(Nc3ccccc3)c12
inhibition [1]: 1.72% (inactive)

COc1ccccc1Nc1ncnc2c1c(C)c(C)n2CCO
inhibition [1]: 0.65% (inactive)

CCOc1ccc(NC(=O)CN(C)C(=O)CCC2CCCCC2)cc1OCC
inhibition [1]: 2.6% (inactive)

NNc1nc(-c2ccccc2Cl)c2cc(Br)ccc2n1
inhibition [1]: 1.08% (inactive)

O=C(CCC1CCCN(C(=O)CCN2CCCCC2=O)C1)NCc1ccccc1F (stereo not given)
inhibition [1]: 0.405% [measured here: 10K pilot screen inhibition, stronger effect = higher value]
outcome [1]: inactive

C=CCN1C(=O)c2ccc(C(=O)NCCc3ccc(OC)c(OC)c3)cc2C1=O
inhibition [1]: 0.34% (inactive)

CC1CCCCC1NC(=O)COCc1cc(-c2cccs2)on1 (stereo not given)
inhibition [1]: inactive

COc1ccc(-n2c(C)cc(C(=O)Cn3nnc4ccccc4c3=O)c2C)cc1
inhibition [1]: 1.42% (inactive)

Cc1cc(C(=O)Cn2nnc3ccccc3c2=O)c(C)n1-c1c(C)n(C)n(-c2ccccc2)c1=O
inhibition [1]: inactive

CC1Sc2ccc(S(=O)(=O)CCC(=O)N3CCCC3)cc2NC1=O (stereo not given)
inhibition [1]: 2.36% (inactive)

O=C(CSc1nc(-c2ccccc2Cl)ns1)c1ccc(Cl)cc1
inhibition [1]: 1.15% (inactive)

COC(=O)c1ccc(N/C(=N/S(=O)(=O)c2ccccc2)c2ccccc2)cc1
inhibition [1]: 1.58% (inactive)

CCC(C)N=Cc1c(Nc2ccccc2)nc2c(C)cccn2c1=O (stereo not given)
inhibition [1]: inactive

CCCC[C@H]1COCCS(=O)(=O)N1Cc1cccc([N+](=O)[O-])c1
inhibition [1]: inactive

O=C(NCc1cccnc1)/C(=C\c1ccc(-c2ccc(Cl)c(Cl)c2)o1)S(=O)(=O)c1ccccc1
inhibition [1]: 0.29% (inactive)

O=C(NCc1cccnc1)/C(=C/c1ccc(-c2cccc(Cl)c2)o1)S(=O)(=O)c1ccccc1
inhibition [1]: 9.73% (inactive)

O=C(NC1CCCc2ccccc21)c1ccc(Br)cc1 (stereo not given)
inhibition [1]: 0.82% (inactive)

O=C(CCNC(=O)c1ccc([N+](=O)[O-])cc1)NC1CCCc2ccccc21 (stereo not given)
inhibition [1]: 9.16% (inactive)

O=C(CCNC(=O)c1ccccc1)NC1CCCc2ccccc21 (stereo not given)
inhibition [1]: inactive

O=C(Cc1ccc(Br)cc1)NC1CCCc2ccccc21 (stereo not given)
inhibition [1]: 3.28% (inactive)

CC(SCC(=O)Nc1ccccc1Br)c1nc2ccccc2c(=O)[nH]1 (stereo not given)
inhibition [1]: inactive

CCCOc1ccc(C(=O)Nc2cc(S(=O)(=O)N3CCOCC3)ccc2N2CCOCC2)cc1
inhibition [1]: 6.81% (inactive)

CC(=O)c1ccc(S(=O)(=O)N2CCN(C(=O)c3ccc(-n4nc(C)c(Cl)c4C)cc3)CC2)cc1
inhibition [1]: 2.19% (inactive)

O=[N+]([O-])c1cccc(/C=C/c2ccncc2)c1
inhibition [1]: inactive

O=[N+]([O-])c1cccc(/C=C/c2ccccn2)c1
inhibition [1]: 0.25% (inactive)

O=C(CCNS(=O)(=O)c1cccc(Cl)c1)OCC(=O)N1CCN(C(=O)c2ccco2)CC1
inhibition [1]: 0.85% (inactive)

O=C(CC1SC(N2CCOCC2)=NC1=O)Nc1ccccc1Cl (stereo not given)
inhibition [1]: 2.68% (inactive)

C=CCN1C(c2ccc(Br)cc2)=CS/C1=C(\C#N)c1nnc(N2CCOCC2)n1-c1ccccc1
inhibition [1]: 11.4% (inactive)

Cc1ccccc1CC1SC(N=C(N)N)=NC1=O (stereo not given)
inhibition [1]: 1.59% (inactive)

CC(=O)/C(C#N)=C1\NC(=O)C(Cc2cc(Cl)ccc2Cl)S1 (stereo not given)
inhibition [1]: 3.03% (inactive)

Cc1ccccc1CC1SC(N)=NC1=O (stereo not given)
inhibition [1]: 1.28% (inactive)

O=C1N/C(=N\c2ccccn2)SC1Cc1ccccc1Cl (stereo not given)
inhibition [1]: 4.16% (inactive)
